Where a name gives a salt, the structure may show the parent alone.
Legend:
Experiment in all cases: Euclidean distance of Cell Painting phenotypic profile (signed KS, 77 features) to DMSO centroid (dimensionless distance); 5 or 10 uM (library dependent); higher = stronger phenotypic change vs DMSO (phenoactivity)
Conditions in all cases: 48 h
786-O = system: 786-O
Outline: (§1)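 Phenoactivity is computed as Euclidean distance to the median vehicle profile. The profiles, drawn from 77 Harmony features scored as signed Kolmogorov-Smirnov statistics versus same-plate vehicle wells, were corrected for plate position, correlation-weighted and replicate-averaged at the top dose. Stained cells were imaged confocally at 20X (9 fields/well) after 48 h with library compounds at 10 or 5 uM, 0.1% DMSO final, in five cancer lines and a healthy fibroblast line.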

A549 = system: A549
Outline: as §1

DU145 = system: DU145
Outline: as §1

FB = system: FB
Outline: as §1

HEPG2 = system: HEPG2
Outline: as §1

OVCAR4 = system: OVCAR4
Outline: as §1

| Compound | Euclidean distance (786-O) | Euclidean distance (A549) | Euclidean distance (DU145) | Euclidean distance (FB) | Euclidean distance (HEPG2) | Euclidean distance (OVCAR4) |
| --- | --- | --- | --- | --- | --- | --- |
| Cc1cc(C2CCCCC2)n(O)c(=O)c1 [Ciclopirox] | 2.74 | 2.85 | 2.81 | 3.29 | 3.45 | 3.51 |
| CCS(=O)(=O)Nc1ccc2c(c1)/C(=C(/Nc1ccc(CN3CCCCC3)cc1)c1ccccc1)C(=O)N2 [Hesperadin] | 3.36 | 3.8 | 2.47 | 3.41 | 2.69 | 3.25 |
| Nc1nc(NC2CC2)c2ncn([C@H]3C=C[C@@H](CO)C3)c2n1 [Abacavir sulfate] | 1.09 | 1.86 | 1.39 | 1.19 | 0.688 | 1.74 |
| CNC(=O)[C@H](Cc1ccccc1)NC(=O)[C@H](CC(C)C)[C@H](CSc1cccs1)C(=O)NO [Batimastat (BB-94)] | 1.52 | 1.51 | 1.25 | 1.68 | 2.06 | 1.53 |
| COc1ccc(C(C)=O)c(O)c1 [Paeonol] | 1.07 | 0.755 | 0.885 | 0.979 | 0.302 | 1.58 |
| O=C(O)CC1CC(c2ccccc2)=NO1 (configuration not stated) | 0.76 | 1.81 | 1.27 | 1.31 | 0.596 | 0.844 |
| NC1(c2ccc(-c3nc4ccn5c(=O)[nH]nc5c4cc3-c3ccccc3)cc2)CCC1 | 3.5 | 2.58 | 2.67 | 3.61 | 2.59 | 2.07 |
| CC(C)(C#N)c1cc(Cn2cncn2)cc(C(C)(C)C#N)c1 [Anastrozole] | 1.11 | 0.727 | 0.702 | 0.902 | 0.572 | 1.41 |
| CC1(C)S[C@@H]2[C@H](NC(=O)[C@H](N)c3ccccc3)C(=O)N2[C@H]1C(=O)O [Ampicillin sodium] | 1.18 | 0.444 | 1.06 | 0.59 | 0.55 | 1.15 |
| O=C1c2ccc(Nc3ccc(F)cc3F)cc2CCc2ccc(OC[C@H](O)CO)cc21 [Skepinone-L] | 1.06 | 1.85 | 1.78 | 2.05 | 0.828 | 1.31 |
| COc1ccc([C@@H]2CC(=O)c3c(O)cc(O)cc3O2)cc1O [Hesperetin] | 1.32 | 0.944 | 1.21 | 1.47 | 1.37 | 1.23 |
| CCC[C@@H]1C[C@@H](C(=O)N[C@@H]([C@H]2O[C@H](SC)[C@H](OP(=O)(O)O)[C@@H](O)[C@H]2O)[C@H](C)Cl)N(C)C1 [Clindamycin Phosphate] | 1.64 | 0.653 | 0.924 | 0.907 | 0.808 | 1.38 |
| CCCS(=O)(=O)Nc1ccc(F)c(C(=O)c2c[nH]c3ncc(Cl)cc23)c1F | 0.904 | 1.4 | 0.951 | 1.12 | 2.17 | 0.992 |
| Cc1cc(NS(=O)(=O)c2ccc(N)cc2)nc(C)n1 [sulfaisodimidine] | 0.897 | 0.563 | 0.503 | 0.948 | 0.529 | 0.686 |
| CC(C)(C)c1[nH]cnc1/C=c1\[nH]c(=O)/c(=C/c2ccccc2)[nH]c1=O [Plinabulin (NPI-2358)] | 3.18 | 3.25 | 4.17 | 2.89 | 4.1 | 2.86 |
| Clc1ccccc1CN1CCc2sccc2C1 [Ticlopidine HCl] | 1.29 | 1.12 | 1.3 | 1.59 | 0.746 | 1.56 |
| OC[C@H]1O[C@@H](O[C@@H]2[C@@H](CO)OC(O)(CO)[C@H]2O)[C@H](O)[C@@H](O)[C@H]1O (mixture of isomers) [Lactulose] | 1.29 | 0.822 | 0.75 | 0.999 | 1.43 | 1.7 |
| CCN[C@H]1CN(CCCOC)S(=O)(=O)c2sc(S(N)(=O)=O)cc21 [Brinzolamide] | 1.5 | 1.1 | 1.06 | 1.48 | 0.663 | 2.07 |
| N#CCCCSC(=N)N [Kevetrin hydrochloride] | 1.5 | 0.842 | 1.04 | 0.849 | 0.473 | 0.902 |
| Cc1c(-c2ccccc2)oc2c(C(=O)OCCN3CCCCC3)cccc2c1=O [Flavoxate HCl] | 0.908 | 2.27 | 1.73 | 2.91 | 0.927 | 1.61 |
| CN1CCC(OC(c2ccccc2)c2ccccc2)CC1 [Diphenylpyraline hydrochloride] | 0.93 | 0.611 | 2.19 | 1.17 | 0.532 | 0.876 |
| C[C@]12CC[C@@H]3c4ccc(O)cc4CC[C@H]3[C@@H]1C[C@@H](O)[C@@H]2O [Estriol] | 1.2 | 0.835 | 1.5 | 0.871 | 0.511 | 1.2 |
| C=CCc1ccccc1OCC(O)CNC(C)C (configuration not stated) [Alprenolol hydrochloride] | 0.84 | 0.761 | 1.36 | 1.77 | 0.91 | 1.07 |
| COC(c1ccccc1)(c1ccccc1)[C@H](Oc1nc(C)cc(C)n1)C(=O)O [Ambrisentan] | 1.45 | 0.738 | 1.17 | 0.718 | 2.03 | 1.52 |

| Compound | Euclidean distance (786-O) | Euclidean distance (A549) | Euclidean distance (DU145) | Euclidean distance (FB) | Euclidean distance (HEPG2) | Euclidean distance (OVCAR4) |
| --- | --- | --- | --- | --- | --- | --- |
| O=C1[C@@H]2[C@H]3CC[C@H](C3)[C@@H]2C(=O)N1C[C@@H]1CCCC[C@H]1CN1CCN(c2nsc3ccccc23)CC1 [lurasidone] | 1.37 | 1.25 | 1.92 | 1.35 | 0.479 | 1.27 |
| O=C(O)[C@H]1O[C@@H](Oc2cc3oc(-c4ccccc4)cc(=O)c3c(O)c2O)[C@H](O)[C@@H](O)[C@@H]1O [Baicalin] | 1.89 | 0.742 | 1.25 | 1.48 | 0.763 | 1.22 |
| CC(C)c1ccc(NC(=O)Cn2cnc3c2c(=O)n(C)c(=O)n3C)cc1 | 1.03 | 1.06 | 1.22 | 0.919 | 0.953 | 1.16 |
| CCCCCCCCN=C(N)NC(N)=NCc1ccc(Cl)c(Cl)c1 [Olanexidine Hydrochloride semihydrate] | 5.91 | 4.86 | 6.25 | 6.15 | 3.98 | 5.78 |
| NCCc1ccc(O)c(O)c1 [Dopamine HCl] | 1.84 | 0.481 | 0.944 | 1.26 | 0.844 | 3.26 |
| C[C@@H]1CCO[C@H]2Cn3cc(C(=O)NCc4ccc(F)cc4F)c(=O)c(O)c3C(=O)N12 | 1.38 | 1.81 | 1.15 | 1 | 1.37 | 1.79 |
| CCCCCCCCCCCC1=C(O)C(=O)C=C(O)C1=O [Embelin] | 1.85 | 1.18 | 1.4 | 1.6 | 1.16 | 1.88 |
| CC[N+](CC)(CC)CCOc1cccc(OCC[N+](CC)(CC)CC)c1OCC[N+](CC)(CC)CC [Gallamine Triethiodide] | 0.82 | 0.878 | 1.08 | 1.22 | 1.06 | 1.04 |
| CC1(C)CCC(CN2CCN(c3ccc(C(=O)NS(=O)(=O)c4ccc(NCC5CCOCC5)c([N+](=O)[O-])c4)c(Oc4cnc5[nH]ccc5c4)c3)CC2)=C(c2ccc(Cl)cc2)C1 | 2.06 | 1.55 | 1.25 | 0.81 | 1.11 | 1.16 |
| NCCS [Cysteamine HCl] | 0.86 | 0.424 | 0.624 | 1.02 | 0.897 | 1.07 |
| C[C@H](NC(=O)Cc1cc(F)cc(F)c1)C(=O)N[C@@H]1C(=O)N(C)c2ccccc2-c2ccccc21 | 0.725 | 1.36 | 1.17 | 1.09 | 0.895 | 0.686 |
| CCCC(C)NC(=O)c1ccc(Cl)c(Cl)c1 (configuration not stated) | 0.75 | 0.663 | 0.911 | 1.24 | 0.75 | 0.568 |
| O=C(Nc1cccc2c(=O)cc(-c3nnn[nH]3)oc12)c1ccc(OCCCCc2ccccc2)cc1 [Pranlukast] | 0.942 | 1.36 | 0.906 | 0.842 | 1.13 | 0.86 |
| C#C[C@]1(O)CC[C@H]2[C@@H]3CCC4=CCCC[C@@H]4[C@H]3C(=C)C[C@@]21CC [Desogestrel] | 0.933 | 0.431 | 0.928 | 0.753 | 0.742 | 0.826 |
| C[C@]1(Cn2ccnn2)[C@H](C(=O)O)N2C(=O)C[C@H]2S1(=O)=O [Tazobactam] | 0.708 | 0.639 | 0.78 | 0.984 | 0.41 | 0.673 |
| CC(=O)O[C@]1(C(C)=O)CC[C@H]2[C@@H]3C=C(C)C4=CC(=O)CC[C@]4(C)[C@H]3CC[C@@]21C [Megestrol Acetate] | 1.71 | 1.65 | 1.57 | 1.46 | 1.89 | 1.61 |
| CCCCOc1nc(N)c2c(n1)N(Cc1cccc(CN3CCCC3)c1)CC(=O)N2 | 1.32 | 0.517 | 0.661 | 0.941 | 0.589 | 1 |
| CC(Cc1ccc(O)c(O)c1)C(C)Cc1ccc(O)c(O)c1 (configuration not stated) [Nordihydroguaiaretic acid (NDGA)] | 1.19 | 0.902 | 1.27 | 1.54 | 1.06 | 0.861 |
| C[C@H](Nc1ccc(C#N)n(C)c1=O)c1cc2cc(Cl)ccc2[nH]c1=O [Olutasidenib (FT-2102)] | 1.42 | 0.866 | 0.784 | 1.36 | 0.641 | 1.06 |
| COc1ccc(-c2oc3c(CC=C(C)C)c(O[C@@H]4O[C@H](CO)[C@@H](O)[C@H](O)[C@H]4O)cc(O)c3c(=O)c2O[C@@H]2O[C@@H](C)[C@H](O)[C@@H](O)[C@H]2O)cc1 [Icariin] | 0.632 | 0.62 | 0.973 | 0.818 | 0.96 | 0.993 |
| CCC[C@H](NC(=O)[C@@H]1[C@H]2CCC[C@H]2CN1C(=O)[C@@H](NC(=O)[C@@H](NC(=O)c1cnccn1)C1CCCCC1)C(C)(C)C)C(=O)C(=O)NC1CC1 [Telaprevir (VX-950)] | 1.35 | 1.63 | 1.2 | 0.968 | 0.621 | 1.3 |
| CC(C(O)c1ccc(O)cc1)N1CCC(Cc2ccccc2)CC1 (configuration not stated) [Ifenprodil Tartrate] | 0.976 | 0.88 | 0.955 | 1.22 | 0.958 | 0.965 |
| CCN(CC)CCNC(=O)c1ccc(N)cc1 [Procainamide HCl] | 0.693 | 1.02 | 0.74 | 0.787 | 0.326 | 1.07 |
